# Assay results taken from PubChem BioAssay (EPA / NIEHS).
# Results filed as inconclusive are left out. Active and inactive are the calls of the source. Rule for the calls: active = hit-call score of the fitted dose curve at least 0.9, where 1 is the maximum; inconclusive = response in the unintended direction; inactive = score below 0.9.
# Target: Estrogen receptor (Homo sapiens) (UniProt P03372)
# Test: ATG_hERa_XSP1: Attagene TRANS-FACTORIAL Multi-Species (XSP1) HepG2 Assay for human Estrogen Receptor (ESR1) (AID 2283780)
# Experimental: ATG_XSP1_multi-species_TRANS is a cell-based, multiplexed assay created by modifying the existing Attagene TRANS-FACTORIAL system to include a panel of nuclear receptors from some or all the following species: human (Homo sapiens), mouse (Mus musculus), frog (Xenopus laevis), zebrafish (Danio rerio), chicken (Gallus gallus), and turtle (Chrysemys picta). The ECOTOX-FACTORIAL format uses HepG2, a human liver cell line, with measurements taken at 24 hours after chemical dosing in a 24-well plate. Xsp1 included 3 nM 6-alpha-fluorotestosterone to partially stimulate the androgen receptor.ATG_hERa_XSP1 is one of 29 assay components measured or calculated from the ATG_XSP1_multi-species_TRANS assay. It is designed to make measurements of mRNA induction, a form of inducible reporter, as detected with fluorescence intensity signals by Reverse transcription polymerase chain reaction (RT-PCR) and Capillary electrophoresis technology.The assay endpoint ATG_hERa_XSP1 was analyzed in the positive analysis fitting direction relative to DMSO as the negative control and baseline of activity. Using a type of inducible reporter, measures of mRNA for gain-of-signal activity can be used to understand the reporter gene at the transcription factor-level as they relate to the gene ER. Furthermore, this assay endpoint can be referred to as a primary readout, because this assay has produced multiple assay endpoints where this one serves a reporter gene function. To generalize the intended target to other relatable targets, this assay endpoint is annotated to the nuclear receptor intended target family, where the subfamily is steroidal.
# Human liver HepG2 cells are transiently transfected with multiple reporter transcription units (MRTUs) in 6-well plates using FuGene 6 reagent (Roche; 3 ml FuGene/1 mg DNA). The MRTU constructs are regulated by a cis-regulating element (promoter). […] A major difference between the CIS and TRANS system is that in CIS activities of endogenous TFs are measured, whereas the TRANS assay evaluates changes in activities of exogenous, chimeric NR-Gal4 proteins. […] At the end of 24 hour incubation, total RNA was isolated using TriZol reagent (Invitrogen). The isolated RNA is then reverse-transcribed using oligo(dT) primer and Mo-MLV reverse transcriptase (Invitrogen) with DNAse I (Ambion) treatment for 30 min. The one-tenth of the produced cDNA was amplified by PCR using Taq DNA polymerase (Invitrogen) and two reporter sequence-specific primers. The PCR products were fluorescently labeled by primer extension with 6-arboxyfluorescein (6-FAM) 5'-labeled reporter sequence-specific primer (2 min at 95 C, 20 s at 68 C and 10 min at 72 C) and these products were digested with 5U of HpaI (New England Biolabs) for 2h at 37 C. The fragments were purified using Qiaquick PCR columns (Qiagen), analyzed on an ABI 3130xL genetic analyzer (Applied Biosystems) with peak positions identified by using a set of X-rhodamine (ROX)-labeled MapMarker1000 molecular weight standards (BioVentures). The raw capillary electrophoresis data was processed using Attagraph software (Attagene).
# Chain of Estrogen receptor (Homo sapiens) (P03372 whole entry, looked up): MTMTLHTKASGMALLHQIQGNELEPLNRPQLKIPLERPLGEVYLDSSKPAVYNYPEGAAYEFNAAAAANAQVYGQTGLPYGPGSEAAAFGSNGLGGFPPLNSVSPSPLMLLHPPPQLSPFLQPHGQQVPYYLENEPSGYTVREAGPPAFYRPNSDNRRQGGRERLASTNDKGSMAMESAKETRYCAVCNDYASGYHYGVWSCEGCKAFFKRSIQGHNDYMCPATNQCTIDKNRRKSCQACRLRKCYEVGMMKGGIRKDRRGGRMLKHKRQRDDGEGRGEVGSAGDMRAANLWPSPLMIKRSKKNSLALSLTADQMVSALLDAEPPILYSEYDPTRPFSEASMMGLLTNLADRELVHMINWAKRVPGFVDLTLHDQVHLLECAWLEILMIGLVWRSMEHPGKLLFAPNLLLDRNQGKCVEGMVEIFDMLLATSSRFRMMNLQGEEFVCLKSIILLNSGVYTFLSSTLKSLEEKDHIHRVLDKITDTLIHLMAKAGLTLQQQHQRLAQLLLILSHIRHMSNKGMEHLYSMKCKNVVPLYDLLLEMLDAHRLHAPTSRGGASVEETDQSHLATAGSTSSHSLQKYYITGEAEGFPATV
Compound,outcome,AC50
CCCC1COC(Cn2cncn2)(c2ccc(Cl)cc2Cl)O1 (centres undefined),inactive,–
C#CCOS(=O)OC1CCCCC1Oc1ccc(C(C)(C)C)cc1 (centres undefined),–,5.29 µM (active)
COP(=S)(OC)Oc1nc(Cl)c(Cl)cc1Cl,–,27.1 µM (active)
COC(=O)N(OC)c1ccccc1COc1ccn(-c2ccc(Cl)cc2)n1,inactive,–
CC(C)Oc1cc(-n2nc(C(C)(C)C)oc2=O)c(Cl)cc1Cl,–,6.88 µM (active)
CC(C)(C)c1ccc(CSc2cnn(C(C)(C)C)c(=O)c2Cl)cc1,inactive,–
OC(c1ccc(Cl)cc1)(c1cncnc1)c1ccccc1Cl (centres undefined),–,2.22 µM (active)
C=CC1(C)OC(=O)N(c2cc(Cl)cc(Cl)c2)C1=O (centres undefined),–,100 µM (active)
CCCN(CCC)c1c([N+](=O)[O-])cc(S(N)(=O)=O)cc1[N+](=O)[O-],–,13.2 µM (active)
CO/C=C(/C(=O)OC)c1ccccc1Oc1cc(Oc2ccccc2C#N)ncn1,inactive,–
COc1ccc(C(c2ccc(OC)cc2)C(Cl)(Cl)Cl)cc1,–,0.821 µM (active)
CON(C)C(=O)Nc1ccc(Cl)c(Cl)c1,–,9.61 µM (active)
CCCCOC(=O)c1ccccc1C(=O)OCCCC,–,19.9 µM (active)
CCCCC(CC)COC(=O)c1ccccc1C(=O)OCC(CC)CCCC (centres undefined),inactive,–
